The full data set covers some 7,900 targets. This sample favours those with a hit. About 0.6% of all pairs of compound and target were hits.
Key:
Assay in all cases: log2 fold change, soluble protein after heating vs DMSO (PISA); higher = thermal stabilisation; K562 cells, 10 uM, 30 min; active = over 0.2 and 3.5 SD of the protein, either way, in both replicates (recomputed)
bafetinib = compound: Cc1ccc(NC(=O)c2ccc(CN3CC[C@H](N(C)C)C3)c(C(F)(F)F)c2)cc1Nc1nccc(-c2cncnc2)n1 [bafetinib]
Method in brief: (§1)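 K562 cells (2×10^6 cells/mL) were treated with 10 μM compound for 30 min, and aliquots were heated for 3 min over 48°C-58°C. Pooled aliquots were extracted in PBS with 0.5% NP-40 at 4°C, and the supernatant after 21,000xg for 90 min was measured by TMTpro 16plex LC-MS/MS with channel sums equalised. Reported thermal stability, relative to control samples and from duplicates, is a log2 fold change.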

[1] = compound: Cc1cccc(CC(=O)N2CCc3c2ccc(-c2cn(C)c4ncnc(N)c24)c3F)n1
Method in brief: as §1

nilotinib = compound: Cc1cn(-c2cc(NC(=O)c3ccc(C)c(Nc4nccc(-c5cccnc5)n4)c3)cc(C(F)(F)F)c2)cn1 [nilotinib]
Method in brief: as §1

[2] = compound: Cc1nc(Nc2n[nH]c3c2CN(C(=O)N[C@H](CN(C)C)c2ccccc2)C3(C)C)c2sccc2n1
Method in brief: as §1

dasatinib = compound: Cc1nc(Nc2ncc(C(=O)Nc3c(C)cccc3Cl)s2)cc(N2CCN(CCO)CC2)n1 [dasatinib]
Method in brief: as §1

[3] = compound: Cc1ncc(-c2ccnc(Nc3ccc(S(C)(=O)=O)cc3)n2)n1C(C)C
Method in brief: as §1

[4] = compound: Cn1cc(-c2ccc3c(c2)CCN3C(=O)Cc2cccc(C(F)(F)F)c2)c2c(N)ncnc21
Method in brief: as §1

[5] = compound: Cn1cc(-c2ccc3nnc(C(F)(F)c4ccc5ncccc5c4)n3n2)cn1
Method in brief: as §1

tipifarnib = compound: Cn1cncc1[C@@](N)(c1ccc(Cl)cc1)c1ccc2c(c1)c(-c1cccc(Cl)c1)cc(=O)n2C [tipifarnib]
Method in brief: as §1

mubritinib = compound: FC(F)(F)c1ccc(/C=C/c2nc(COc3ccc(CCCCn4ccnn4)cc3)co2)cc1 [mubritinib]
Method in brief: as §1

[6] = compound: NC(=O)Nc1cc(-c2cccc(F)c2)sc1C(=O)N[C@H]1CCCNC1
Method in brief: as §1

[7] = compound: NC(=O)c1cnc(N[C@@H]2CCCC[C@@H]2N)nc1Nc1cccc(-n2nccn2)c1
Method in brief: as §1

[8] = compound: NC1(c2ccc(-c3nc4ccn5c(=O)[nH]nc5c4cc3-c3ccccc3)cc2)CCC1
Method in brief: as §1

[9] = compound: NCC(=O)Nc1ccc(-n2nc(C(F)(F)F)cc2-c2ccc3c(ccc4ccccc43)c2)cc1
Method in brief: as §1

entinostat = compound: Nc1ccccc1NC(=O)c1ccc(CNC(=O)OCc2cccnc2)cc1 [entinostat]
Method in brief: as §1

vorinostat = compound: O=C(CCCCCCC(=O)Nc1ccccc1)NO [vorinostat]
Method in brief: as §1

citarinostat = compound: O=C(CCCCCCNC(=O)c1cnc(N(c2ccccc2)c2ccccc2Cl)nc1)NO [citarinostat]
Method in brief: as §1

silmitasertib = compound: O=C(O)c1ccc2c(c1)nc(Nc1cccc(Cl)c1)c1ccncc12 [silmitasertib]
Method in brief: as §1

[10] = compound: O=C1NC(=O)C(c2cnc3ccccn23)=C1c1cn2c3c(cc(F)cc13)CN(C(=O)N1CCCCC1)CC2
Method in brief: as §1

[11] = compound: c1cc(OCCN2CCCCC2)cc(-c2n[nH]c3ccc(-c4nnc[nH]4)cc23)c1
Method in brief: as §1

Measured: log2 fold change

POLR3B (UniProt Q9NW08)
inactive: bafetinib 0.104 | [1] 0.045 | nilotinib -0.111 | [2] -0.285 | dasatinib -0.238 | [3] -0.028 | [4] -0.059 | [5] 0.089 | tipifarnib -0.108 | mubritinib -0.086 | [6] -0.05 | [7] 0.017 | [8] -0.124 | [9] -0.009 | entinostat -0.014 | vorinostat 0.088 | citarinostat -0.022 | silmitasertib 0.111 | [10] 0.104 | [11] -0.047

PRKACA (UniProt P17612)
active: [2] 0.71
inactive: bafetinib -0.044 | [1] 0.107 | nilotinib -0.038 | dasatinib -0.107 | [3] -0.051 | [4] 0.01 | [5] -0.117 | tipifarnib -0.036 | mubritinib 0.066 | [6] 0.097 | [7] 0.048 | [8] -0.132 | [9] -0.025 | entinostat -0.019 | vorinostat 0.02 | citarinostat 0.023 | silmitasertib -0.051 | [10] 0.05 | [11] -0.067

PCNT (UniProt O95613)
Chain of UniProt O95613 (O95613 whole entry, looked up): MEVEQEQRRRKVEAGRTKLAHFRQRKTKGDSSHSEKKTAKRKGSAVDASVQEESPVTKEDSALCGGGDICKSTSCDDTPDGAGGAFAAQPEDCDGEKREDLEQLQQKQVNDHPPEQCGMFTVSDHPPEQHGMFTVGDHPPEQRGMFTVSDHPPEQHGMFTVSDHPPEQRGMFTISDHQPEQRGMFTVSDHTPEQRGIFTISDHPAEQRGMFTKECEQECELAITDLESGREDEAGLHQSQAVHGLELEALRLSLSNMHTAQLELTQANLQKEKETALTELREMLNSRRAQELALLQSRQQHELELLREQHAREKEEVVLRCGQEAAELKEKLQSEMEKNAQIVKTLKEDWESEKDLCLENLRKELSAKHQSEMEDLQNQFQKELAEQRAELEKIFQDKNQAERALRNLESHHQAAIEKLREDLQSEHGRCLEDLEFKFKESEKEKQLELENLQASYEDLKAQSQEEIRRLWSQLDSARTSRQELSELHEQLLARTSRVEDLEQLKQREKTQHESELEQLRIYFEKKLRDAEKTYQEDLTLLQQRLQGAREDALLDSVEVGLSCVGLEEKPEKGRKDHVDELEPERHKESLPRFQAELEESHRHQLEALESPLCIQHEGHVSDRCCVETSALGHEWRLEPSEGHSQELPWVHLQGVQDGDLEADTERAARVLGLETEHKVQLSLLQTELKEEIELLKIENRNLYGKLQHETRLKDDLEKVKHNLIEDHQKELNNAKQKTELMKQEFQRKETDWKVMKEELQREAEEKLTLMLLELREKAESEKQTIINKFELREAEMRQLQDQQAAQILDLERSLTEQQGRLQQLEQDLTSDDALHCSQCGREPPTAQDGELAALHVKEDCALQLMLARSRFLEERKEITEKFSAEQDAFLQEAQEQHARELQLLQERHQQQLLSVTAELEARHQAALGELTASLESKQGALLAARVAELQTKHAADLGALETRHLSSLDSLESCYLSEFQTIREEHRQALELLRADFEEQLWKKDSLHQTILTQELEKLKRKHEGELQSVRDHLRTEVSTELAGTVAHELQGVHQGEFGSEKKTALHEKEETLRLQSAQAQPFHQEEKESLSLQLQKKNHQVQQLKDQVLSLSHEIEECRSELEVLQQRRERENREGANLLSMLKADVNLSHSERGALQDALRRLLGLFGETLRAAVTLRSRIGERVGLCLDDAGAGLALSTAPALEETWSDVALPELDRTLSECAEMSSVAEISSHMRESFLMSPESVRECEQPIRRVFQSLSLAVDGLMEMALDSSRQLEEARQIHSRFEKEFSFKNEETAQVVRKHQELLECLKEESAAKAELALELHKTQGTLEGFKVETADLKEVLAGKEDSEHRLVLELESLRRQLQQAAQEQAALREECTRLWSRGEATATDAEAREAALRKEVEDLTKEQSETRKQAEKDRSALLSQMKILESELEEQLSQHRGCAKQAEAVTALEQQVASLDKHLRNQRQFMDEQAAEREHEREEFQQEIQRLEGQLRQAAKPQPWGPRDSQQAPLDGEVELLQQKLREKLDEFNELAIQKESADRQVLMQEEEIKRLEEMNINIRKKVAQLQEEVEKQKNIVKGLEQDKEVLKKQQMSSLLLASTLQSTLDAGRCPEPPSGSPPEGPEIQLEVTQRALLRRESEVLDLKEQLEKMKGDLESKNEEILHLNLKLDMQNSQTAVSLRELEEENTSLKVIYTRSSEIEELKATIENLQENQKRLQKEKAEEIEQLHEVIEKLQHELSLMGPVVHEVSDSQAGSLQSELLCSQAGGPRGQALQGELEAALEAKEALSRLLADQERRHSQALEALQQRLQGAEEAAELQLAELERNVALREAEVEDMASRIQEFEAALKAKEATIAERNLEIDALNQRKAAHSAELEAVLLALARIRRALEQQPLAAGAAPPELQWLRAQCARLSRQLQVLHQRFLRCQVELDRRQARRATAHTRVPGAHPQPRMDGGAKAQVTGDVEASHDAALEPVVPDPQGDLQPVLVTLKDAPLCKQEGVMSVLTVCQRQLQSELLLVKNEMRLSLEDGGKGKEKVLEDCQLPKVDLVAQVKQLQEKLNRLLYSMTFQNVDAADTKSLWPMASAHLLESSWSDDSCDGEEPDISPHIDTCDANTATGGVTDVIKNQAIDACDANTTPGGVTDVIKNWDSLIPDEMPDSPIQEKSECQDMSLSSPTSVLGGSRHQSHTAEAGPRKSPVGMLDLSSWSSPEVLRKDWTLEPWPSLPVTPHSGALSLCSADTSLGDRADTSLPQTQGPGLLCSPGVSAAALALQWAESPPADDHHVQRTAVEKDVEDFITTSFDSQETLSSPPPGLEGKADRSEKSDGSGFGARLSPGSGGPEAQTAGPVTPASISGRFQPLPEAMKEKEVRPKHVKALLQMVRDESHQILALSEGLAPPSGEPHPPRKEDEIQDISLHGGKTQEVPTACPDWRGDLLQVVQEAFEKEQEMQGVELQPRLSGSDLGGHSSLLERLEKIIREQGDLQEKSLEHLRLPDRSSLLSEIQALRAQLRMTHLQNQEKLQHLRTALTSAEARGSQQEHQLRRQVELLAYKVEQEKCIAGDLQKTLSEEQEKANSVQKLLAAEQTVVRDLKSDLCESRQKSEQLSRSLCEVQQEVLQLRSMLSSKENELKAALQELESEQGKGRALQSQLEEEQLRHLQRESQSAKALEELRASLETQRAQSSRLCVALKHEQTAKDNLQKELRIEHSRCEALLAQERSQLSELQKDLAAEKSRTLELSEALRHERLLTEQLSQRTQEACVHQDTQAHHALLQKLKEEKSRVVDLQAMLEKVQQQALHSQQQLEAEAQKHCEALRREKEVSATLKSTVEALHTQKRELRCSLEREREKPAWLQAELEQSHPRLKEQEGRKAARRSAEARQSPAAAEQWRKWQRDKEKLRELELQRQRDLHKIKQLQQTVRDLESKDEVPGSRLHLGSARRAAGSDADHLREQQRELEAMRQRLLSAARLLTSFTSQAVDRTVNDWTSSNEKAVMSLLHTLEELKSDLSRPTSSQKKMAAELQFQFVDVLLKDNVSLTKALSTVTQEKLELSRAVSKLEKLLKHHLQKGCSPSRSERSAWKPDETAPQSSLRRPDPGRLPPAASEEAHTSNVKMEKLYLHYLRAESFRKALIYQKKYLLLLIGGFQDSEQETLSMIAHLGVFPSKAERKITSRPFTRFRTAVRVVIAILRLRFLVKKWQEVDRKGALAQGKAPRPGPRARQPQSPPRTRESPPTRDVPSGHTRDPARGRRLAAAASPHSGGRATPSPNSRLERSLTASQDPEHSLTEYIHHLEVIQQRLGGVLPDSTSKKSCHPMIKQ
inactive: bafetinib -0.227 | [1] -0.324 | nilotinib -0.117 | [2] 0.045 | dasatinib 0.085 | [3] -0.002 | [4] -0.076 | [5] 0.107 | tipifarnib 0.127 | mubritinib -0.004 | [6] -0.341 | [7] -0.277 | [8] -0.106 | [9] -0.294 | entinostat -0.129 | vorinostat -0.137 | citarinostat -0.076 | silmitasertib 0.11 | [10] -0.142 | [11] -0.233

PMPCA (UniProt Q10713)
active: dasatinib 0.54 | tipifarnib 0.285
inactive: bafetinib 0.063 | [1] 0.016 | nilotinib 0.024 | [2] 0.057 | [3] -0.096 | [4] 0.067 | [5] 0.04 | mubritinib 0.087 | [6] -0.091 | [7] -0.059 | [8] -0.02 | [9] -0.053 | entinostat -0.018 | vorinostat -0.016 | citarinostat 0.017 | silmitasertib -0.061 | [10] 0.01 | [11] 0.015

PRKAR2A (UniProt P13861)
Chain of UniProt P13861 (P13861 whole entry, looked up): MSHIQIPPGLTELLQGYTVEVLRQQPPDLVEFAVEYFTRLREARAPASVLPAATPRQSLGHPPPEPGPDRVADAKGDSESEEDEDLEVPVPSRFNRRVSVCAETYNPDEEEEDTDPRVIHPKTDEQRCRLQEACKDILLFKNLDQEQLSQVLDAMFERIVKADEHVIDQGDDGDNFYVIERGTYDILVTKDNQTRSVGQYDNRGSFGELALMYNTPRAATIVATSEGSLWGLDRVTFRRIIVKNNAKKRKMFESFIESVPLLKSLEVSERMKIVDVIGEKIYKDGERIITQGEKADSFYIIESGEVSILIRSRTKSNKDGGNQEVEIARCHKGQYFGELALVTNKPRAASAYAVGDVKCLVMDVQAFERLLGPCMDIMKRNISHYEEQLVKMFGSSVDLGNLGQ
active: [2] -0.606 | [6] -0.502
inactive: bafetinib 0.029 | [1] 0.007 | nilotinib 0.139 | dasatinib -0.055 | [3] -0.026 | [4] 0.07 | [5] 0.102 | tipifarnib 0.004 | mubritinib 0.042 | [7] -0.071 | [8] -0.002 | [9] -0.039 | entinostat 0.025 | vorinostat -0.012 | citarinostat 0.002 | silmitasertib 0.051 | [10] 0.002 | [11] -0.028

PRCP (UniProt P42785)
inactive: bafetinib -0.209 | [1] -0.018 | nilotinib 0.011 | [2] 0.009 | dasatinib -0.021 | [3] -0.009 | [4] 0.02 | [5] 0.008 | tipifarnib 0.055 | mubritinib 0.057 | [6] 0.013 | [7] 0.005 | [8] -0.106 | [9] 0.008 | entinostat 0.035 | vorinostat 0.005 | citarinostat 0.028 | silmitasertib 0 | [10] -0.014 | [11] 0.044

PUF60 (UniProt Q9UHX1)
active: [2] -0.703
inactive: bafetinib 0.077 | [1] -0.04 | nilotinib -0.022 | dasatinib -0.085 | [3] -0.001 | [4] 0.008 | [5] -0.046 | tipifarnib -0.034 | mubritinib 0.024 | [6] -0.112 | [7] -0.029 | [8] -0.035 | [9] -0.132 | entinostat 0.049 | vorinostat 0.028 | citarinostat 0.079 | silmitasertib -0.098 | [10] -0.025 | [11] -0.092

PSMD6 (UniProt Q15008)
inactive: bafetinib 0.115 | [1] 0.008 | nilotinib 0.022 | [2] 0.054 | dasatinib 0.059 | [3] -0.014 | [4] -0.083 | [5] -0.035 | tipifarnib 0.03 | mubritinib -0.012 | [6] -0.028 | [7] 0.037 | [8] -0.024 | [9] 0.082 | entinostat -0.045 | vorinostat -0.001 | citarinostat -0.017 | silmitasertib 0.011 | [10] 0.039 | [11] -0.063

PRPF40A (UniProt O75400)
inactive: bafetinib -0.014 | [1] 0.005 | nilotinib -0.085 | [2] -0.058 | dasatinib -0.05 | [3] -0.135 | [4] 0.082 | [5] 0.048 | tipifarnib 0.045 | mubritinib -0.013 | [6] -0.014 | [7] -0.001 | [8] 0 | [9] -0.062 | entinostat 0.114 | vorinostat 0.048 | citarinostat 0.079 | silmitasertib -0.038 | [10] 0.003 | [11] -0.067

POLR2K (UniProt P53803)
active: [11] -0.474
inactive: bafetinib -0.052 | [1] -0.057 | nilotinib -0.021 | [2] 0.029 | dasatinib 0.081 | [3] 0.089 | [4] 0.006 | [5] 0.019 | tipifarnib -0.036 | mubritinib -0.008 | [6] -0.04 | [7] -0.107 | [8] 0.017 | [9] 0.053 | entinostat -0.01 | vorinostat -0.156 | citarinostat 0.13 | silmitasertib 0.097 | [10] 0.002

PARP1 (UniProt P09874)
Chain of UniProt P09874 (P09874 whole entry, looked up): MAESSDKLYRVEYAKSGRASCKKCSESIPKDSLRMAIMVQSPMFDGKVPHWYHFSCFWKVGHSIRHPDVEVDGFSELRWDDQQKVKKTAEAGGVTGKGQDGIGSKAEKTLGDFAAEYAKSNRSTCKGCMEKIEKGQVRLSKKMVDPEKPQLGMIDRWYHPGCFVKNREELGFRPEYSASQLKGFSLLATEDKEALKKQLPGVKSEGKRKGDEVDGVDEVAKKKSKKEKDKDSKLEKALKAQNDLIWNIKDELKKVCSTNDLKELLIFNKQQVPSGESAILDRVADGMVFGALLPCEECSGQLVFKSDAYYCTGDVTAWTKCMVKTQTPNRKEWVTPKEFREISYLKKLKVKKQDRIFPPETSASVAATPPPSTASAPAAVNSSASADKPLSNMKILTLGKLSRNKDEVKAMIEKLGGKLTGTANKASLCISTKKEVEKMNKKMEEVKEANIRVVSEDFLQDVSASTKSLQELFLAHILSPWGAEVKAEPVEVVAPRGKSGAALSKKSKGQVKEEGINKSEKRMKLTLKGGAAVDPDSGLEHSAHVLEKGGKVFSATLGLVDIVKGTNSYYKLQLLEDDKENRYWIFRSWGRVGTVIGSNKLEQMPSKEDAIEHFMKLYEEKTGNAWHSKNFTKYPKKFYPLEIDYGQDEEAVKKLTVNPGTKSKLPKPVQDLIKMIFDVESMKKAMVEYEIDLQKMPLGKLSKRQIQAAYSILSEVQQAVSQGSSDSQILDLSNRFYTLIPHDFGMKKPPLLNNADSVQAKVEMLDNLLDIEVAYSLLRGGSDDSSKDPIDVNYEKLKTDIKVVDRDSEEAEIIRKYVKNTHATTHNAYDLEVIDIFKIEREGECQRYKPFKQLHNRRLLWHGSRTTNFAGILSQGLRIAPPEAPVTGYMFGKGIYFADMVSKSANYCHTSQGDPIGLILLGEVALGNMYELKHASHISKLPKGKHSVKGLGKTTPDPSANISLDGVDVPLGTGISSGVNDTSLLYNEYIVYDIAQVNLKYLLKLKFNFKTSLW
inactive: bafetinib 0.05 | [1] -0.009 | nilotinib -0.028 | [2] -0.112 | dasatinib -0.245 | [3] 0.178 | [4] 0.026 | [5] 0.131 | tipifarnib -0.117 | mubritinib 0.044 | [6] -0.128 | [7] -0.064 | [8] -0.102 | [9] -0.09 | entinostat 0.142 | vorinostat 0.042 | citarinostat 0.091 | silmitasertib 0.039 | [10] -0.173 | [11] 0

PCGF2 (UniProt P35227)
inactive: bafetinib 0.015 | [1] -0.035 | nilotinib -0.097 | [2] -0.235 | dasatinib -0.127 | [3] 0.028 | [4] 0.004 | [5] 0.081 | tipifarnib 0.001 | mubritinib -0.001 | [6] -0.164 | [7] -0.125 | [8] -0.048 | [9] -0.025 | entinostat 0.114 | vorinostat -0.059 | citarinostat 0.134 | silmitasertib 0.051 | [10] -0.069 | [11] -0.022

PSMA3 (UniProt P25788)
inactive: bafetinib 0.06 | [1] 0.003 | nilotinib 0.041 | [2] 0.041 | dasatinib 0.029 | [3] 0.008 | [4] -0.003 | [5] -0.005 | tipifarnib 0.006 | mubritinib -0.016 | [6] 0.03 | [7] 0.022 | [8] 0.071 | [9] 0.058 | entinostat -0.027 | vorinostat -0.029 | citarinostat 0.005 | silmitasertib -0.002 | [10] 0.102 | [11] -0.056

PIP4P2 (UniProt Q8N4L2)
inactive: bafetinib -0.083 | [1] -0.111 | nilotinib 0.013 | [2] -0.003 | dasatinib 0.055 | [3] -0.026 | [4] -0.03 | [5] 0.014 | tipifarnib 0.024 | mubritinib 0.005 | [6] 0.02 | [7] -0.152 | [9] -0.024 | entinostat 0.007 | vorinostat 0.042 | citarinostat -0.02 | silmitasertib 0.074 | [10] 0.082 | [11] 0.051
active: [8] -0.373

PPP1R14A (UniProt Q96A00)
Chain of UniProt Q96A00 (Q96A00 whole entry, looked up): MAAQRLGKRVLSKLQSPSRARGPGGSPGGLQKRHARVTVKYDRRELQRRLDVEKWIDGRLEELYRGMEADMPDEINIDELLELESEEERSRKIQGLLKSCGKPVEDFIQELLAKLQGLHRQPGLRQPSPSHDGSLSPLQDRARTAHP
inactive: bafetinib -0.058 | [1] 0.026 | nilotinib -0.01 | [2] 0.013 | dasatinib 0.019 | [3] 0.026 | [4] 0.076 | [5] -0.055 | tipifarnib 0 | mubritinib 0.033 | [6] -0.051 | [7] 0.101 | [8] 0.02 | [9] 0.029 | entinostat 0 | vorinostat 0.105 | citarinostat 0 | silmitasertib -0.089 | [10] -0.014 | [11] 0.018

QKI (UniProt Q96PU8)
inactive: bafetinib -0.001 | [1] 0.058 | nilotinib -0.015 | [2] -0.105 | dasatinib -0.029 | [3] -0.093 | [4] -0.007 | [5] -0.036 | tipifarnib -0.015 | mubritinib 0.003 | [6] -0.057 | [7] -0.137 | [8] -0.086 | [9] -0.084 | entinostat 0.006 | vorinostat 0.06 | citarinostat 0.026 | silmitasertib -0.012 | [10] -0.071 | [11] 0.064

From the supplement of paper PMC10849652
